In PubChem BioAssay AID624351 (Southern Research Specialized Biocontainment Screening …, 2012):
In all, about 2,400 compounds went through this assay and about 1,400 (58%) were called active. So high a share suggests a set chosen from earlier hits. This is one part of the list. A number with no mark means an inactive call.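 How the source made its calls: active means inhibition of 30% or more at any tested dose; inconclusive means primary hits over the limit that were never retested; inactive means the rest.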

Assay: coupled detection enzyme interference, dose response, artefact control for MgcRacGAP inhibitor project, biochemical, coupled enzyme counter-screen (AID 624351);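 further: signal is the ADP detection kit reading of free GDP without any GAP enzyme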;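 on inhibition: 0% = median positive control wells and 100% = median negative control wells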
Conditions: ADP Hunter coupled enzyme counter-screen, fluorescence, no MgcRacGAP; series mostly up to 80 µM; inhibition: at the top concentration

Question: For c1nc(SSc2ncnc3nc[nH]c23)c2[nH]cnc2n1, which “inhibition” value is on record?
Answer: The value was -4.3%.

Question: With CCc1ccc(O)c(N=Cc2cccc(C)c2O)c1 as the compound, how does the IC50 read?
Answer: The IC50 was 50.5 µM (active).

Question: For Cc1sc2ncnc(Nc3ccc(O)cc3)c2c1C, which IC50 is on record?
Answer: The IC50 was 38.2 µM (active).

Question: Which “inhibition” value does the source give for Oc1ccc(NCc2ccc(OCc3ccccc3)cc2)cc1 here?
Answer: The value was 19.8%.

Question: With COc1ccccc1NC(=O)NNC(=O)c1ccc2ccccc2c1O as the compound, how does the “inhibition” value read?
Answer: The value was 8.21%.

Question: For O=C(O)c1cccc(N2C(=O)/C(=C/c3ccc(SCc4ccc(Cl)cc4)o3)SC2=S)c1, which “inhibition” value is on record?
Answer: The value was 1.08%.

Question: For CCOCCCn1c(=O)c2ccccc2n2c(=S)[nH]nc12, which IC50 is on record?
Answer: The IC50 was 16.1 µM (active).

Question: Which IC50 does the source give for COc1cc(/C=N/NC(=O)c2[nH]nc3c2CCc2ccccc2-3)ccc1O here?
Answer: The IC50 was 56.5 µM (active).

Question: With COc1ccc2cc(CNCCOCCOCCNCc3ccc4cc(OC)ccc4c3)ccc2c1 as the compound, how does the “inhibition” value read?
Answer: Its value is 8.48%.

Question: With Cc1cc(-c2ccccc2)nc(N/N=C/c2ccc(O)cc2)n1 as the compound, how does the IC50 read?
Answer: Its IC50 is 31.6 µM (active).

Question: For Nc1ccc(OCc2ccco2)cc1, which IC50 is on record?
Answer: Its IC50 is 58.6 µM (active).

Question: For COc1ccc(/C=N/NC(=O)CN2CCCCCCC2)c(C)c1C, which “inhibition” value is on record?
Answer: Its value is 13.6%.

Question: With Cc1ccc(NC(=O)CN2CCC(Cc3ccccc3)CC2)cc1S(=O)(=O)N(C)C as the compound, how does the “inhibition” value read?
Answer: The value was 7.91%.

Question: With CC1C(=O)NN=C1C(=O)N/N=C\c1ccc(O)cc1O (stereo not drawn) as the compound, how does the IC50 read?
Answer: The IC50 was 37.7 µM (active).

Question: Which IC50 does the source give for CN1CC(=O)N(CC(=O)Nc2ccc(N(C)C)cc2)c2ccccc2C1=O here?
Answer: The IC50 was 58.4 µM (active).

Question: Which IC50 does the source give for COc1ccc(NCc2ccsc2)cc1 here?
Answer: The IC50 was 28.9 µM (active).

Question: Which IC50 does the source give for C=CCc1cccc(C=Nc2cc(Br)ccc2O)c1O here?
Answer: The IC50 was 16.2 µM (active).

Question: Which IC50 does the source give for Oc1cc(Br)ccc1C=Nc1ccc(N2CCCCC2)cc1 here?
Answer: The IC50 was 4.33 µM (active).

Question: Which “inhibition” value does the source give for COc1cc2c(cc1OC)C(c1cc(Br)c(OC)c(OC)c1)CC(=O)N2 (stereo not drawn) here?
Answer: The value was 3.38%.

Question: With CN1CCc2c1nc1ccccc1c2NC(=O)CN1CCCC1 as the compound, how does the “inhibition” value read?
Answer: Its value is 12.3%.

Question: With COc1cc(/C=N/Nc2nc3ccccc3s2)ccc1O as the compound, how does the IC50 read?
Answer: The IC50 was 67.7 µM (active).

Question: With COCCNC(=O)COc1ccc(Nc2ccccc2)cc1 as the compound, how does the IC50 read?
Answer: The IC50 was 62.8 µM (active).

Question: For Cc1sc2nc(CN3CCOCC3)nc(N3CCOCC3)c2c1C, which “inhibition” value is on record?
Answer: The value was 18.4%.

Question: Which IC50 does the source give for CN(C)c1ccc(NC(=O)CCN2C(=O)c3cccc([N+](=O)[O-])c3C2=O)cc1 here?
Answer: The IC50 was 72.7 µM (active).

Question: For CCN(CC)S(=O)(=O)c1ccc(C)c(NC(=O)CN2CCN(C)CC2)c1, which “inhibition” value is on record?
Answer: The value was 11.1%.

Question: Which “inhibition” value does the source give for CC(=O)Nc1ccc2sn(-c3ccccc3)c(=O)c2c1 here?
Answer: Its value is 16.6%.

Question: Which IC50 does the source give for Cc1cc(SCC(=O)c2ccc(O)c(O)c2)nc2ccccc12 here?
Answer: The IC50 was 58.9 µM (active).

Question: For CCOc1cc(C=NNC(=O)CCCC(=O)NN=Cc2ccc(O)c(OCC)c2)ccc1O, which IC50 is on record?
Answer: The IC50 was 55.2 µM (active).

Question: For O=[N+]([O-])c1ccc(N2CCN(c3ccc(O)cc3)CC2)c(Cl)c1, which IC50 is on record?
Answer: The IC50 was 40.4 µM (active).

Question: Which “inhibition” value does the source give for COc1cc(/C=C2\C(=O)N(CCC#N)N=C2C)ccc1OCC(=O)Nc1ccccc1 here?
Answer: The value was -5.99%.

Question: Which “inhibition” value does the source give for COc1ccc2oc(=O)c(C(=O)Oc3ccc(NC(C)=O)cc3)cc2c1 here?
Answer: The value was 24.9%.

Question: With CC(C)CN(Cc1c(O)ccc2ccccc12)CC(C)C as the compound, how does the IC50 read?
Answer: Its IC50 is 53.2 µM (active).

Question: Which “inhibition” value does the source give for COc1cccc(-c2cc(C(=O)N3CCN(c4ccc(F)cc4)CC3)no2)c1 here?
Answer: The value was 2.83%.

Question: For O=C(NC(=S)N1CCN(c2ccc(O)cc2)CC1)c1ccco1, which IC50 is on record?
Answer: The IC50 was 38.7 µM (active).

Question: For Oc1ccc(/C=N/Nc2cc(N3CCOCC3)nc(N3CCOCC3)n2)cc1O, which IC50 is on record?
Answer: Its IC50 is 75.5 µM (active).

Question: Which IC50 does the source give for COc1ccc(NCc2cc3ccccc3[nH]c2=O)cc1 here?
Answer: The IC50 was 77.4 µM (active).

Question: With CN(CC(=O)NCc1ccccc1)Cc1cccc(F)c1 as the compound, how does the “inhibition” value read?
Answer: Its value is 26.6%.

Question: Which “inhibition” value does the source give for COc1ccc(/C=N/Nc2cc(C)nc3ccc(OC)cc23)c(OC)c1 here?
Answer: The value was 8.35%.

Question: With O=C1NC(=S)S/C1=C\C=C\c1ccc([N+](=O)[O-])o1 as the compound, how does the “inhibition” value read?
Answer: The value was 6.48%.

Question: For COc1cc(/C=N/Nc2cc(C)nc(NS(=O)(=O)c3ccccc3)n2)ccc1O, which IC50 is on record?
Answer: Its IC50 is 41 µM (active).

Question: For Cc1nnc(N=c2ssnc2Cl)o1, which “inhibition” value is on record?
Answer: Its value is 15.3%.

Question: Which “inhibition” value does the source give for C=CCc1cc(Cl)ccc1OCCN(C)C here?
Answer: The value was 18.7%.

Question: Which “inhibition” value does the source give for O=C(CN1CCN(c2ncccn2)CC1)N1CCCC1 here?
Answer: Its value is 10.6%.

Question: For CC(C)(C)c1cc(Cl)ccc1OCCOCCN1CCCC1, which “inhibition” value is on record?
Answer: The value was 18.9%.

Question: With Nc1cc(SCc2ccc([N+](=O)[O-])cc2)ncn1 as the compound, how does the “inhibition” value read?
Answer: The value was -2%.

Question: With Cc1ccsc1/C=N/Nc1cccc(C(=O)O)c1 as the compound, how does the IC50 read?
Answer: The IC50 was 72.9 µM (active).

Question: Which “inhibition” value does the source give for Cc1cc(/C=N/Nc2ccc([N+](=O)[O-])cn2)c(C)n1-c1ccc(C(=O)O)cc1 here?
Answer: The value was -11.8%.

Question: For COc1cc(C(=S)NCc2ccccc2)cc(Br)c1O, which “inhibition” value is on record?
Answer: Its value is 17.8%.

Question: With O=C(Nc1nc(-c2ccncc2)cs1)C1COc2ccccc2O1 (stereo not drawn) as the compound, how does the “inhibition” value read?
Answer: The value was -0.97%.

Question: Which IC50 does the source give for O=C(c1ccc(Cl)c(S(=O)(=O)N2CCCCCC2)c1)N1CCN(c2ccc(O)cc2)CC1 here?
Answer: The IC50 was 34.3 µM (active).

Question: For O=c1nc2s/c(=C\c3ccc(-c4ccccc4[N+](=O)[O-])o3)c(=O)n2nc1-c1ccccc1, which “inhibition” value is on record?
Answer: The value was -3.71%.

Question: For Nc1nn2c(-c3ccccc3)cc(=O)[nH]c2c1N=Nc1ccc(O)cc1, which IC50 is on record?
Answer: Its IC50 is 70.9 µM (active).

Question: For COc1ccc(/C=N/NC(=O)c2cc[n+]([O-])cc2)cc1O, which IC50 is on record?
Answer: The IC50 was 35.3 µM (active).
